Where “and” joins values, the source holds several entries; their conditions need not be identical. Equal entries are not always repeated. Some structures have more than one record in an assay (separate samples or runs), and their calls can disagree. Calls of active or inactive are those of the source. Rule for the calls: active = hit-call score of the fitted dose curve at least 0.9, where 1 is the maximum; inactive = score below 0.9.
Each compound was assayed on Interleukin-8 (IL8), CXCL8 (gene 3576) (assay: BSK_KF3CT_IL8: BioMAP Diversity Plus: KF3CT Assay for Interleukin-8 (IL8) Biomarker Activity (AID 2284254)). Settings: primary human keratinocytes with fibroblasts.
Description: BSK_KF3CT is a cell-based, multiplexed-readout assay that uses keratinocytes and foreskin fibroblasts, a human skin primary cell co-culture, with measurements taken at 24 hours after chemical dosing in a 96-well plate.BSK_KF3CT_IL8 is an assay component measured in the BSK_KF3CT assay. It measures IL-8 antibody related to regulation of gene expression using ELISA technology.Data from the assay component BSK_KF3CT_IL8 was analyzed at the endpoint, BSK_KF3CT_IL8, in the positive analysis fitting direction relative to DMSO as the negative control and baseline of activity. Using a type of binding reporter, gain or loss-of-signal activity can be used to understand protein changes. To generalize the intended target to other relatable targets, this assay endpoint is annotated to the 'cytokine' intended target family, where the subfamily is 'interleukins'.
The levels of cell surface (or secreted, indicated by the prefix "s") biomarker endpoints were measured by ELISA. Overt cytotoxicity to cells in confluent adherent cultures (all systems other than the BT system) was assessed by measuring total protein levels using sulforhodamine B (SRB) staining in parallel cultures at the time of biomarker measurements, indicated as SRB endpoints. For proliferation assays for adherent cell types, individual cell types are cultured at sub-confluence and relative cell numbers quantified by SRB staining at time points optimized for each system (48 h: 3C and CASM3C systems; 72 h: BT and HDF3CGF systems; 96 h: SAg system). SRB was performed by staining cells with 0.1% SRB after fixation with 10% TCA and reading wells at 560 nm.Viability and proliferation of PBMC (T cells) was quantified by Alamar Blue reduction for the SAg and BT systems. For PBMC viability (referred to as PBMC Cytotoxicity within the assay endpoint names), cells were plated (75,000/well in a 96-well plate) and then chemical samples added for 1 h before addition of activators, SEB and TSST-1 (20 ng/mL final concentration each). Cells were incubated for 90 h. Then, Alamar Blue (20 uL/well) (Invitrogen, Cat DAL1100) was added for 6 h, and the plates were read with a fluorescence microplate reader at 546/580 nm (excitation/emission). For PBMC proliferation, cells were plated and activated as above but incubated for only 16 h prior to addition of Alamar Blue. Plates were read after 6 h.
In the case of `CN(C(=O)C(F)(F)C(F)(F)C(F)(F)F)[Si](C)(C)C`, the outcome is reported as “inactive”. In the case of `C=CC(=O)OCCC(F)(F)C(F)(F)C(F)(F)C(F)(F)F`, the outcome is reported as “inactive”. `O=C(O)C(F)(F)OC(F)(F)C(F)(F)OC(F)(F)C(F)(F)OC(F)(F)F` was tested, and the outcome was “inactive”. With `O=C(Cl)C(F)(F)C(F)(F)C(F)(F)C(F)(F)C(F)(F)C(F)(F)F` the outcome was “inactive”. `CCOC(=O)CC(=O)C(F)(F)C(F)(F)F` was tested, and the outcome was “inactive”. `NC(O)(C(F)(F)F)C(F)(F)F` was tested, and the outcome was “inactive”. With `CCN=C1C=CC(=C(c2ccc(N(CC)CC)cc2)c2ccc(N(CC)CC)cc2)c2ccccc21` the AC50 was 2.34 µM (active) and the outcome was “inactive”. For `NS(=O)(=O)C(F)(F)C(F)(F)C(F)(F)C(F)(F)C(F)(F)C(F)(F)F`, the outcome was “inactive”. `OCC(F)(F)C(F)(F)C(F)(F)CO` was tested, and the outcome was “inactive”. With `CCN(CCO)S(=O)(=O)C(F)(F)C(F)(F)C(F)(F)C(F)(F)C(F)(F)C(F)(F)C(F)(F)C(F)(F)F` the AC50 was 5.61 µM (active) and the outcome was “inactive”. With `CO[Si](C)(CCC(F)(F)C(F)(F)C(F)(F)C(F)(F)C(F)(F)C(F)(F)F)OC` the outcome was “inactive”. `OCCCC(F)(F)C(F)(F)C(F)(F)C(F)(F)C(F)(F)C(F)(F)C(F)(F)C(F)(F)F` was tested, and the AC50 was 17.1 µM (active) and 13.7 µM (active). With `NC(=O)C(F)(F)C(F)(F)C(F)(F)C(F)F` the outcome was “inactive”. With `O=C(O)CCC(F)(F)C(F)(F)C(F)(F)C(F)(F)C(F)(F)C(F)(F)C(F)(F)F` the outcome was “inactive” and the AC50 was 4.26 µM (active). With `O=C(F)C1(F)C(F)(F)C(F)(F)C(F)(F)C(F)(F)C1(F)F` the outcome was “inactive”. In the case of `OCC(F)(F)C(F)(F)C(F)(F)C(F)(F)C(F)(F)C(F)(F)CO`, the outcome is reported as “inactive”. For `FC(F)(F)C(F)(F)C(F)(F)C(F)(F)C(F)(F)C(F)(F)CC[Si](Cl)(Cl)Cl`, the outcome was “inactive”. For `O=C(O)CCC(F)(F)C(F)(F)C(F)(F)F`, the outcome was “inactive”. With `O=C(O)C(F)(F)C(F)(F)C(F)(F)OC(F)(C(F)(F)F)C(F)(F)F` the AC50 was 16.5 µM (active) and the outcome was “inactive”. In the case of `O=S(=O)(O)CCC(F)(F)C(F)(F)C(F)(F)C(F)(F)C(F)(F)C(F)(F)C(F)(F)C(F)(F)F`, the outcome is reported as “inactive” and the AC50 is reported as 30 µM (active). In the case of `FC(F)(F)C(F)(F)C(F)(F)C(F)(F)C(F)(F)C(F)(F)C(F)(F)CCI`, the outcome is reported as “inactive”. `C=CC(=O)OCC(F)(F)C(F)(F)C(F)(F)COC(=O)C=C` was tested, and the AC50 was 14.7 µM (active) and 14.9 µM (active). `NCC(F)(F)C(F)(F)C(F)(F)C(F)(F)C(F)(F)C(F)(F)F` was tested, and the outcome was “inactive”. `NCC(F)(F)C(F)(F)C(F)(F)C(F)(F)C(F)(F)C(F)(F)C(F)(F)C(F)(F)F` was tested, and the outcome was “inactive”. With `O=C(Cl)C(F)(F)C(F)(F)C(F)(F)C(F)(F)C(F)(F)C(F)(F)C(F)(F)F` the outcome was “inactive”. With `OC(O)C(F)(F)C(F)(F)F` the outcome was “inactive”. With `OCC(F)(F)C(F)(F)C(F)(F)C(F)(F)C(F)(F)C(F)(F)C(F)(F)C(F)(F)CO` the AC50 was 47.4 µM (active) and 50.4 µM (active). With `CNS(=O)(=O)C(F)(F)C(F)(F)C(F)(F)C(F)(F)C(F)(F)C(F)(F)C(F)(F)C(F)(F)F` the AC50 was 8.13 µM (active) and 9.41 µM (active). For `COC(F)(C(F)F)C(F)(F)F` (stereo unspecified), the outcome was “inactive”. With `NC(=O)C(F)(F)C(F)(F)C(F)(F)C(F)(F)C(N)=O` the outcome was “inactive”. In the case of `O=C(O)C(F)(F)C(F)(F)C(F)(F)C(=O)O`, the outcome is reported as “inactive”. `FC(F)(F)C(F)(F)C(F)(F)CC1CO1` (stereo unspecified) was tested, and the outcome was “inactive”. With `O=S(=O)(OCC(F)(F)F)C(F)(F)C(F)(F)C(F)(F)C(F)(F)F` the outcome was “inactive”. In the case of `O=C(O)C(F)(F)C(F)(F)C(F)(F)OC(F)(F)F`, the outcome is reported as “inactive”. With `O=C(O)C(F)(F)C(F)(F)C(F)(F)C(F)(F)C(F)(F)C(F)(F)C(F)F` the AC50 was 17.2 µM (active) and the outcome was “inactive”.

— PubChem BioAssay (EPA / NIEHS)
